The source of these data is PubChem BioAssay (Tox21).

“And” between values parts separate entries of the source, which are not always exact repeats. Identical values can stand only once. Results filed as inconclusive are left out. Where a call stands in place of a potency, no number is given. Where a structure was tested more than once in an assay, its records may differ in their call. The source made the active and inactive calls. Calls come from the whole dose curve; as a rule, active = well fitted cell-killing curve with a large enough effect in the repeat runs; inconclusive = weak or mixed curves, or effect the other way; inactive = no such curve, though single readings can be large or run the other way.
Potency is the fitted concentration of half-maximal effect.

This assay is described as follows: qHTS assay to identify small molecule agonists of the farnesoid-X-receptor (FXR) signaling pathway - cell viability counter screen (AID 743218). Note: nearly all actives have a fitted effect of over 45% in size. The note with it: FXR-bla HEK293T viability, CellTiter-Glo luminescence, 16 h; series mostly up to 62.6 µM. From the text:
U.S. Tox21 Program National Center for Advancing Translational Sciences [NCATS] NIH Chemical Genomics Center [NCGC] U.S. Environmental Protection Agency [EPA] National Institutes of Environmental Health Sciences [NIEHS] National Toxicology Program [NTP] U.S. Food and Drug Administration [FDA] Tox21 Assay Overview: The farnesoid-X-receptor (FXR), a nuclear hormone receptor, is highly expressed in liver, intestine, kidney and adrenal cortex. Natural ligands of FXR are the bile acids (Cholic acid, Chenodeoxy cholic acid etc). FXR is an important regulator of diverse metabolic pathways, including the bile acid homeostasis, lipid and glucose metabolisms. FXR regulates the expression of target genes by binding either as a monomer or as a heterodimer with the retinoid X receptor (RXR). Numerous studies have reported that FXR exerts protective function during cholestasis, diabetes, liver regeneration, and cancer. To identify compounds that activate FXR signaling, GeneBLAzer FXR-UAS-bla HEK 293T cell line (Invitrogen, Carlsbad, CA) containing a beta-lactamase reporter gene under the control of a UAS response element was used to screen the Tox21 10K compound library. The cytotoxicity of the Tox21 compound library against the FXR-bla cell line was tested in parallel by measuring the cell viability using CellTiter-Glo assay in the same wells.
Tox21 Assay Protocol Summary: FXR-bla cells were dispensed at 5000 cells/5uL/well in 1536-well black wall/clear bottom plates using a Multidrop Combi (Thermo Fisher Scientific, Waltham, MA) dispenser. After the assay plates were incubated at 37 C and 5% CO2 for 5 h, 23 nL of compounds dissolved in DMSO, positive controls or DMSO only was transferred to the assay plate by a Pintool station (Kalypsys, San Diego, CA). The assay plates were incubated at 37C for 16 h. After 1 uL of LiveBLAzerTM B/G FRET substrate was added using a Bioraptr Flying Reagent Dispenser (FRD) workstation (Beckman Coulter, Indianapolis, IN), the plates were incubated at room temperature for 2 h, and fluorescence intensity was measured by an Envision plate reader (PerkinElmer, Shelton, CT). For cell viability readout that measures cytotoxicity, 4uL/well of CellTiter-Glo reagent was added into the assay plates using a Bioraptr FRD. After 30 min incubation at room temperature, the luminescence intensity in the plates was measured using a ViewLux plate reader (PerkinElmer).
In the case of `CSc1nc(NC(C)C)nc(NC(C)C)n1`, the Potency entry is “inactive”. The same measure for `CC[n+]1c(-c2ccccc2)c2cc(N)ccc2c2ccc(N)cc21`: 614 nM (active); for `ClCc1ccccn1`: “inactive”. On to `CCC/C=N/O`, for which the Potency entry was “inactive”. As to `Oc1ccc(Cl)cc1Cc1ccccc1`, the Potency was 60.5 µM (active) and inactive. Regarding `COc1ccc(O)c(C(C)(C)C)c1`, the Potency result is “inactive”. Under `O=C(O)CF` stands “inactive”; under `CC(C)(O)C(=O)Nc1ccc([N+](=O)[O-])c(C(F)(F)F)c1`, “inactive”; under `CN(C)P(=O)(N(C)C)N(C)C`, “inactive”.

As to `CCOP(=O)(O)OCC` (tested in a mixture with another compound), the Potency result was “inactive and 43.3 µM (active)”.

Take `CC(C)(c1ccc(OCC2CO2)cc1)c1ccc(OCC2CO2)cc1` (stereo not given): the Potency entry was “inactive”. Under `O=P(OCCCl)(OCCCl)OCCCl` stands “inactive”; under `CCCCSP(=O)(SCCCC)SCCCC`, “inactive”. The same measure for `COP(=S)(OC)Oc1ccc(Sc2ccc(OP(=S)(OC)OC)cc2)cc1`: “inactive”; for `N#CCCCCC#N`: “inactive”; for `CNC(=O)CSP(=S)(OC)OC`: “inactive”.

As for `Cc1ccc(N=CN(C)C=Nc2ccc(C)cc2C)c(C)c1`, the Potency result was “inactive”. On to `CCOP(=S)(OCC)OP(=S)(OCC)OCC`, for which the Potency entry is “inactive”. Under `CCC1(c2ccc(N)cc2)CCC(=O)NC1=O` (stereo not given) stands “inactive”. Turning to `Cn1c(-c2ccccc2)cc(-c2ccccc2)[n+]1C`, the Potency entry is “inactive”. The same measure for `Clc1ccc(C(Cl)(Cl)Cl)cc1`: “inactive”; for `Oc1ccc(Cl)cc1Cl`: “inactive”. Under `CC(C)(O)C#N` stands “inactive”; under `CCNCC`, “inactive”; under `CCOS(=O)(=O)OCC`, “inactive”. Turning to `COc1ccc(C=O)cc1OC`, the Potency result is “inactive”.

Regarding `O=C1Nc2ccc(Cl)cc2C(c2ccccc2)=NC1O` (stereo not given), the Potency entry was “inactive”. The same measure for `CS(=O)(=O)NC(=O)c1cc(Oc2ccc(C(F)(F)F)cc2Cl)ccc1[N+](=O)[O-]`: “inactive”. The same measure for `O=S(=O)(O)C(F)(F)C(F)(F)C(F)(F)C(F)(F)C(F)(F)C(F)(F)C(F)(F)C(F)(F)F`: 52.3 µM (active) and 49 µM (active) and 33.6 µM (active); for `CC(C)Nc1ccc(Nc2ccccc2)cc1`: “inactive”; for `CCCCOC(=O)COC(=O)c1ccccc1C(=O)OCCCC`: “inactive”. The same measure for `[Cl-].[Cl-].[Cl-].[Fe+3]`: “inactive”; for `N#Cc1nn(-c2c(Cl)cc(C(F)(F)F)cc2Cl)c(N)c1S(=O)C(F)(F)F` (stereo not given): “inactive”; for `S=c1[nH]c2ccccc2[nH]1`: “inactive”. For the molecule `CC1=C(C(=O)Nc2ccccc2)SCCO1`, the Potency result is “inactive”.

With `O=NN(c1ccccc1)c1ccccc1`, the Potency result was “inactive”. The same measure for `C[N+](C)(C)C`: “inactive”; for `CN(C)c1nc(=O)n(C2CCCCC2)c(=O)n1C`: “inactive”; for `COc1ccc(CO)cc1`: “inactive”. Under `CC(C)COC(=O)c1ccccc1C(=O)OCC(C)C` stands “inactive”.
